102 molecules from PubChem BioAssay AID1347165 (National Center for Advancing Translational Sciences (NCATS), 2019) can be followed below.

Each structure is given as a SMILES string. Among all 220,000 compounds or so, about 5,700 (2.6%) were called active. Inconclusive results (about 18%) are left out. The call rests on the fitted dose curve; in most records, active means well fitted inhibition curve with a large enough effect; inconclusive means small, poorly fitted or top-dose-only effect; inactive means no such curve, though single readings can be large or run the other way. The list comes from a sample in which actives are over-represented; it also holds similar structures and randomly drawn compounds. Where a call stands in place of a potency, no number is given.
Potency means the concentration at half of the fitted maximal effect.

Lysine-specific demethylase 5B (Homo sapiens), sequence (Q9UGL1 whole entry, looked up): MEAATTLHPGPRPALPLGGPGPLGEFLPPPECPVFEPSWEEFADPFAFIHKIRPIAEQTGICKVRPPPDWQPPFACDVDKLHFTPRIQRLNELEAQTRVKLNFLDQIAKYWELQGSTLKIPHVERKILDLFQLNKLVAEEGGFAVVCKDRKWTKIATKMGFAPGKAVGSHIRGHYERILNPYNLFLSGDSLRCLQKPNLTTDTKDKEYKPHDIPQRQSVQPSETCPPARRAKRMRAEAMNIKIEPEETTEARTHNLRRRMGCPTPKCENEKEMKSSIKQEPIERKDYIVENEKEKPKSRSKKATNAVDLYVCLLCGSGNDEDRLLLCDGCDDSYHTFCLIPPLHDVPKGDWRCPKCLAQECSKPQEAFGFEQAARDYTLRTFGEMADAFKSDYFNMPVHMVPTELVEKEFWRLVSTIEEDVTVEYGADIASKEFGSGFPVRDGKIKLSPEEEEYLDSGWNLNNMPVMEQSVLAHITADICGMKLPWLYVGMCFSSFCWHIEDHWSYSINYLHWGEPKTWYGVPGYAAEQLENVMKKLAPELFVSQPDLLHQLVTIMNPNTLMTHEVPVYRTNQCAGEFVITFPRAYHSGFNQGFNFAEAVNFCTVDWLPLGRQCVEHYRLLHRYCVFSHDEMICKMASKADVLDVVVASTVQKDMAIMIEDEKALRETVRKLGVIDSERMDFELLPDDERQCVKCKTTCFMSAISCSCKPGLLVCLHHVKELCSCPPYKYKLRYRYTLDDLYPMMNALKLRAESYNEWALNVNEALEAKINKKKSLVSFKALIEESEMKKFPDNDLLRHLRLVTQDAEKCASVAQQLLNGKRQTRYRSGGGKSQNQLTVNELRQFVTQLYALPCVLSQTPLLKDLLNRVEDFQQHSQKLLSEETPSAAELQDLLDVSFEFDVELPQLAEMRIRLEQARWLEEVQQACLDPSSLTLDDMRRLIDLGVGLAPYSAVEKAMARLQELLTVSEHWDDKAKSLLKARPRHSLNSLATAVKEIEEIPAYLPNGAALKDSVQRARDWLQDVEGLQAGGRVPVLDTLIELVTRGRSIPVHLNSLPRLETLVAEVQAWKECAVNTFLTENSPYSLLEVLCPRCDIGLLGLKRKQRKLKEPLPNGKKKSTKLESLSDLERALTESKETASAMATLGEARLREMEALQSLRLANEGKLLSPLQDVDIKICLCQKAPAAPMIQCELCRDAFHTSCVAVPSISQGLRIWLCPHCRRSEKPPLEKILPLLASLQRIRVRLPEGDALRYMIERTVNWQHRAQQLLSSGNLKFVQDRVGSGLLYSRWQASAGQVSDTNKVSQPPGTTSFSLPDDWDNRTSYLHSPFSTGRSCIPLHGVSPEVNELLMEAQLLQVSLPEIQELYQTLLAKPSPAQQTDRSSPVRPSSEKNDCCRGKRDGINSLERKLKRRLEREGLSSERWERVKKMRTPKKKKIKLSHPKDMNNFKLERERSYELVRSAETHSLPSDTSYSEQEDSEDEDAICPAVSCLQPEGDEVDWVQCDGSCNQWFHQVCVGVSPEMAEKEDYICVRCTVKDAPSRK

This assay concerns the target Lysine-specific demethylase 5B (Homo sapiens) (UniProt Q9UGL1). Nature of the assay: Primary screen for KDM5B Histone Demethylases FDH-coupled qHTS. Further: nearly all actives have a fitted effect of over 70% in size. Conditions: FDH-coupled NADH fluorescence (FDH is formaldehyde dehydrogenase); series mostly up to 57.7 µM. Put shortly:
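Compound dilutions met 200 nM (final) KDM5BΔAP for 10 min at room temperature before substrate addition. The substrate mix held 12.5 µM H3K4me3 with cofactors 25 µM α-ketoglutarate and 50 µM Fe²⁺. NADH signal gain over 30 min defined activity.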
On the technique in general: qHTS replaces the single test concentration by a dilution series.
On to `CC1=C[C@@H](CNC(=O)C2CCCCC2)[C@H](C(C)C)C[C@H]1Cc1nc2ccc(F)cc2[nH]1`, for which the Potency entry was “inactive”.

With `Cc1cccc(OCc2nn3c(CN4CCOCC4)nnc3s2)c1`, the Potency result is “inactive”.

As for `COCC(=O)N1CCN(C2CCN(CCc3ccccc3)C2=O)CC1` (configuration not stated), the Potency entry was “inactive”.

Take `O=C(c1ccc(C(F)(F)F)cc1)N1CCn2c(nn(-c3cccc(Cl)c3)c2=O)C1`: the Potency entry is “inactive”.

For `CC1C(=O)Nc2ccccc2N1C(=O)c1ccc(F)cc1F` (configuration not stated), the Potency result is “inactive”.

Consider `CN(Cc1ccccc1)C(=O)C1(C)CCCc2cnc(Nc3cccnc3)nc21` (configuration not stated), for which the Potency entry was “inactive”.

As to `Cc1[nH]c2ccc(C(=O)N3CCN(C)CC3)cc2c1C`, the Potency result was “inactive”.

Regarding `COc1ccccc1-c1[nH]nc2ncc(-c3cccc(CO)c3)nc12`, the Potency is 39.8 µM (active).

As for `CN(C)C(=O)c1nc(-c2cccnc2)c2ccccn12`, the Potency entry is “inactive”.

On to `Cn1cc(CC(=O)N2CCCc3ncc(C(=O)NCCOc4ccccc4)cc32)c2ccccc21`, for which the Potency entry was “inactive”.

As for `COc1ccc(-c2cc3nc4c(c(=O)n3[nH]2)CCN(C(=O)c2ccccc2C)C4)cc1`, the Potency is 20 µM (active).

As to `COCCCNS(=O)(=O)c1cccc(S(=O)(=O)c2cccc(S(=O)(=O)NCCCOC)c2)c1`, the Potency entry was “inactive”.

Consider `O=C(COc1cccc(-n2cnnn2)c1)Nc1ccc(S(=O)(=O)N2CCOCC2)cc1`, for which the Potency entry was “inactive”.

In the case of `COC(=O)[C@@H]1Cc2ncn(Cc3ccccc3)c2CN1C(=O)CC(C)(C)C`, the Potency result was “inactive”.

As for `N#Cc1cccc(Oc2cccc3cccnc23)c1C#N`, the Potency result was “inactive”.

With `COc1ccc(C(C)=O)cc1CSCc1coc(-c2ccc(C)cc2)n1`, the Potency result was “inactive”.

On to `CC1(c2cccnc2)N(CCOc2ccccc2)C(=O)OC12CCN(C(=O)c1cccc(Cl)c1)CC2` (configuration not stated), for which the Potency entry was “inactive”.

As to `CC(NC(=O)c1ccc(SC(F)(F)F)cc1)c1ccccn1` (configuration not stated), the Potency entry was “inactive”.

As to `CCCOc1ccc2ccccc2c1CN(C)C(=O)c1n[nH]c(=O)c2ccccc12`, the Potency result is “inactive”.

For the molecule `O=C(N[C@@H]1CCOC[C@H]1Oc1ccccn1)c1cc(C2CC2)no1`, the Potency entry is “inactive”.

Consider `Cc1ccc2c(C(=O)N3CCCC(C#N)C3)cc(-c3cnn(C(C)C)c3)nc2c1` (configuration not stated), for which the Potency was 28.2 µM (active).

With `CC(Oc1ccc(Cl)cc1)c1nc(-c2ccc(Cl)cc2)no1` (configuration not stated), the Potency result is “inactive”.

As for `CC(C)Cn1cncc1CNC(=O)c1ccc2nc(-c3ccc(F)cc3)cn2c1`, the Potency was 25.1 µM (active).

With `Cc1cccnc1NC(=O)C1c2ccccc2C(=O)N(C2CCCC2)C12CCCC2` (configuration not stated), the Potency is 15.8 µM (active).

Take `N#CCCNC(=O)CSc1nc(C2CC2)nc2ccccc12`: the Potency result is “inactive”.

Turning to `Cc1occc1-c1nnc(SCC(=O)c2cc(C)n(C3CC3)c2C)n1C`, the Potency result is “inactive”.

As for `CNC(=O)c1cccc(NC(=O)CC(C)(C(=O)O)c2ccccc2)c1` (configuration not stated), the Potency result was “inactive”.

Take `COCCNC(=O)c1cnc2n[nH]c(-c3ccccc3OC)c2n1`: the Potency result was “inactive”.

Take `N#Cc1cccc(C2CCN(C(=O)C3CCN(C(=O)C4CC4)CC3)CC2)c1`: the Potency result is “inactive”.

Take `COc1nccnc1NC1CCN(C(=O)CCc2ccccc2)CC1`: the Potency was 25.1 µM (active).

As for `Cc1cccc(-n2nc(-c3c(C)nc4scc(CC(=O)NCc5ccco5)n4c3=O)cc2C)c1C`, the Potency is 31.6 µM (active).

In the case of `CCc1nc2c(c(-c3ccc(Cl)cc3)n1)CCN([S+](=O)([O-])c1cccs1)CC2`, the Potency entry is “inactive”.

`Cc1nn(CC(=O)O)c(=O)c2nc(C(C)C)sc12`: the Potency entry was “inactive”.

On to `COC[C@@H]1CN(c2ncccn2)C[C@H]1C(=O)Nc1ccncc1`, for which the Potency is 20 µM (active).

As for `Cn1nc(C(=O)Nc2nc(-c3cc(F)ccc3F)cs2)c2ccccc2c1=O`, the Potency entry is “inactive”.

As for `Cc1ccc(-c2nc(N3CCOCC3)cc3c2CN(Cc2cnn(C)c2)C3=O)cn1`, the Potency was 35.5 µM (active).

Take `O=C(Cn1c(=O)c2c(ncn2C2CCCC2)n(Cc2ccccc2)c1=O)NC1CCS(=O)(=O)C1` (configuration not stated): the Potency result is “inactive”.

As to `CC(C)n1ncc2cc(C(=O)N3CCCCc4ccccc43)cnc21`, the Potency result was “inactive”.

On to `COc1ccc(S(=O)(=O)N2CCCC(C(=O)NCCCn3ccnc3)C2)cc1OC` (configuration not stated), for which the Potency entry was “inactive”.

In the case of `CN(C)C[C@@H]1CN(S(C)(=O)=O)C[C@H]1NC(=O)c1cccc(F)c1`, the Potency entry was “inactive”.

With `CC(=O)c1c(SCC(=O)Nc2ccc(F)cc2F)nc(=O)[nH]c1C`, the Potency entry is “inactive”.

For `O=C1c2cnc(-c3ccccc3)nc2OCCN1c1ccccc1`, the Potency result is “inactive”.

As for `O=C(Nc1ccc2oc(=O)ccc2c1)c1cccc2ccccc12`, the Potency entry is “inactive”.

With `Cc1cn2nc(C(=O)NCc3cccs3)cc2c(N2CCCC2)n1`, the Potency result was “inactive”.

For `CCc1ccc(C2C(C(=O)Nc3ccccc3)=C(C)Nc3c(C(=O)Nc4ccc(F)cc4)cnn32)cc1` (configuration not stated), the Potency entry was “inactive”.

As for `COc1ccc(OC2CCN(C(C)=O)CC2)c(C(=O)NCc2snnc2C)c1`, the Potency result is “inactive”.

As for `O=C1c2cnc(-c3ccc(Cl)cc3)nc2OCCN1Cc1ccccc1`, the Potency entry was “inactive”.

In the case of `COc1ccc(CNC(=O)c2ccc3oc(C(C)C)nc3c2)cc1`, the Potency entry was “inactive”.

For `O=C(NC1CCN(c2cc(-c3ccc(Cl)cc3)[nH]n2)C1)c1c[nH]c2ccccc12` (configuration not stated), the Potency was 11.2 µM (active).

As for `COC(=O)c1ccc(COC(=O)c2ccc(N3CCOCC3)nc2)cc1`, the Potency entry was “inactive”.

With `CN(Cc1nccn1C)C(=O)c1cc(CN2CCC(Cc3ccccc3)CC2)on1`, the Potency entry was “inactive”.

For `CC(C)(C)c1cc(NC(=O)Nc2cc(Cl)cc(Cl)c2)no1`, the Potency result is “inactive”.

For the molecule `O=C(Nc1cccnc1)[C@@H]1C[C@@H](c2ccc(F)cc2)N([S+](=O)([O-])c2ccccc2)C1`, the Potency result is “inactive”.

As to `CNc1nc(N2CC[C@H](N3CCN(C)CC3)[C@H](CCC(=O)O)C2)ncc1F`, the Potency was 14.1 µM (active).

For the molecule `COC(=O)[C@H](Cc1ccc(OC)cc1)NC(=O)[C@@H]1CN(C(=O)c2cccc(F)c2)CCN1C(=O)c1cccc(F)c1`, the Potency result is “inactive”.

Turning to `COc1ccc(CN2CC(Oc3ccc(OC)cc3)C2)cc1`, the Potency result was “inactive”.

Take `COCCC(=O)NCC1Cn2cccc2C(=O)N1Cc1ccccc1` (configuration not stated): the Potency result is “inactive”.

Consider `COc1ccc(NC(=O)C2(C)CN(C)Cc3ccc(Nc4cccc(OC)c4)nc32)cc1` (configuration not stated), for which the Potency is 14.1 µM (active).

Take `Cc1ccc(NC(=O)Nc2ccc3nc(N4CCOCC4)cc(C)c3c2)cc1`: the Potency result is “inactive”.

For the molecule `Cc1ccc(CNC(=O)Cn2c(=O)ccc3cc(S(=O)(=O)N4CCC(C)CC4)ccc32)o1`, the Potency entry was “inactive”.

As for `Cc1ccc(-c2nc3ccc(C(=O)N4CCC(CC(=O)N5CCCCCC5)CC4)cc3o2)cc1`, the Potency entry was “inactive”.

Regarding `Cc1nnc(CSc2nnc(Nc3cccc(C)c3C)s2)o1`, the Potency result was “inactive”.

Regarding `Cc1ccc(CNC(=O)c2nn(C)c(=O)c3ccccc23)cc1`, the Potency result is “inactive”.

For `Cc1noc(-c2cccc(OC3CN(C(=O)NCCc4ccccc4)C3)c2)n1`, the Potency entry was “inactive”.

Take `CC(C)(C)c1ccc(C(=O)NN=C2CCCCC2)cc1`: the Potency result is “inactive”.

Take `Cc1ccc(CN2CCNC(=O)C2CC(=O)NC2(CO)CCCC2)cc1` (configuration not stated): the Potency entry is “inactive”.

Regarding `COc1ccc(-c2nc(C(C)C)nc3c2CN(C(=O)c2ccccc2F)CC3)cc1`, the Potency entry was “inactive”.

For `C=CCNC(=O)c1cn2c(n1)CN(C(=O)c1ccccc1F)CC2`, the Potency entry is “inactive”.

For `CN(C)C(=O)c1ccc(OCc2coc(-c3cccc(F)c3)n2)cc1`, the Potency entry was “inactive”.

As for `Cc1cccc(C)c1-c1nc(C(=O)NCc2ccc(F)cc2)n2ccccc12`, the Potency was 28.2 µM (active).

With `COCCOc1ncccc1-c1noc([C@@H]2CCCN2CC(C)(C)C)n1`, the Potency result is “inactive”.

Consider `Cc1cc(C)n(CC(=O)N2CCCC3(C2)Nc2cccnc2NC3=NC2CCCC2)n1` (configuration not stated), for which the Potency is 28.2 µM (active).

With `O=C(Nc1ccccc1)c1nc2c(o1)CCN(Cc1cccc(Cl)c1)CC2`, the Potency is 28.2 µM (active).

For `COc1ccccc1C(=O)N1CCc2c(nc3cc(-c4ccccc4Cl)[nH]n3c2=O)C1`, the Potency is 22.4 µM (active).

`C=CCNC(=O)C1N(C(C)C)C(=O)C12CCCCC2` (configuration not stated): the Potency result is “inactive”.

In the case of `CN(C)C(=O)c1n[nH]c2c1CN(C(=O)c1cccc(C(F)(F)F)c1)CC2`, the Potency result is “inactive”.

As for `COc1ccc(C(=O)Nc2oc3ccc(Cl)cc3c(=O)c2-c2cc(OC)c(OC)c(OC)c2)cc1`, the Potency result was “inactive”.

As to `CCC1(C)CC(CC(=O)OC(C)CN(C)C)(c2ccccc2)CCO1` (configuration not stated), the Potency result was “inactive”.

With `Cc1ccc2[nH]cc(CCNC(=O)c3ccccc3C)c2c1`, the Potency result is “inactive”.

On to `COc1ccc(OC2CCN(C(C)=O)CC2)c(C(=O)N(C)Cc2ccc3nccnc3c2)c1`, for which the Potency result was “inactive”.

With `COc1ccc(C(=O)NCc2nnc3ccc(-c4ccc(C)cc4)nn23)cc1F`, the Potency is 28.2 µM (active).

In the case of `O=C(NC1CCN(c2cc(-c3ccc(F)cc3)[nH]n2)C1)c1cc2ccccc2[nH]1` (configuration not stated), the Potency is 8.91 µM (active).

Take `O=C(Cc1cccc(Cl)c1)N1CCC2(CC1)CN[S+](=O)([O-])c1cccnc1O2`: the Potency is 79.4 µM (active).

Consider `Cc1nn(CC(=O)NC(C)(C)C)c(C)c1S(=O)(=O)N1CCCC(C(=O)N2CCC(C)CC2)C1` (configuration not stated), for which the Potency entry is “inactive”.

In the case of `NC(=O)CN1CCC(NC(=O)c2cccc(F)c2)CC1`, the Potency result was “inactive”.

For the molecule `CC1CCC2CCCCC2N1C(=O)c1cc([N+](=O)[O-])cc([N+](=O)[O-])c1` (configuration not stated), the Potency result was “inactive”.

For the molecule `Cc1cc(C)cc(NC(=O)N(C)Cc2ccccc2)c1`, the Potency result is “inactive”.

For the molecule `CN(C)C[C@@H]1CN(C)C[C@H]1NC(=O)c1cc2ccccc2[nH]1`, the Potency is 25.1 µM (active).

Turning to `Cc1nc2cc(NC(=O)c3cccc(S(=O)(=O)Nc4ccc(SC(F)F)cc4)c3)ccc2o1`, the Potency result is “inactive”.

Consider `COC(=O)c1cccc(NC(=O)N2CCc3c(nc4cc(-c5ccccc5)[nH]n4c3=O)C2)c1`, for which the Potency was 11.2 µM (active).

Regarding `O=c1cc(N2CCOCC2)oc2c(Nc3cccc(Cl)c3)nccc12`, the Potency entry is “inactive”.

Turning to `CN(CC(=O)NCc1ccc(F)cc1)C(=O)c1ccc2c(c1)nnn2C`, the Potency entry was “inactive”.

`Cc1c(C(=O)N(Cc2nc3ccccc3c(=O)[nH]2)C(C)C)oc2ccc(Cl)cc12`: the Potency entry is “inactive”.

With `FC(F)(F)c1ccc(CCNC(=S)NC2CC2)cc1`, the Potency result was “inactive”.

On to `COc1cccc(-c2cn3c(n2)NCCC3)c1`, for which the Potency is 25.1 µM (active).

In the case of `O=C(Cc1cccc(Cl)c1)N1CCC2(CN[S+](=O)([O-])c3cccnc3O2)C1` (configuration not stated), the Potency entry was “inactive”.

Take `Cn1nccc1C(=O)NC1CCCN(c2cc(-c3ccc(F)cc3)[nH]n2)C1` (configuration not stated): the Potency entry is “inactive”.

`O=C(c1cccnc1)N1CCC2(CCCN(C3CCOCC3)C2=O)C1` (configuration not stated): the Potency result was “inactive”.

With `COCCN(C)C[C@H]1C[C@H](CO)CN(C(=O)c2ccc(C(C)C)[nH]c2=O)C1`, the Potency entry was “inactive”.

Regarding `CN(C)C[C@@H]1CN(C)C[C@H]1NC(=O)c1ccnnc1`, the Potency result was “inactive”.

Turning to `CC(=O)N[C@H]1CN(c2cncc(C(=O)N3CCCC3)n2)C[C@@H]1C1CC1`, the Potency is 28.2 µM (active).

`CC(=O)Nc1ccc(SCC(=O)N(Cc2nc3ccccc3c(=O)[nH]2)CC2CCCO2)cc1` (configuration not stated): the Potency entry is “inactive”.
